# This excerpt belongs to a sample that is enriched for hits.
# CBX7 AlphaScr – CBX7 inhibition, primary AlphaScreen. AlphaScreen His6-CBX7 / biotin-H3K27me3 peptide binding; stronger effect = lower value. O95931. AID 1224903. normalised signal (fraction of DMSO) (no concentration beside the values). actives 1.1% (n = 66,000); in the data active = normalised signal below about 0.5
# Target sequence (O95931 whole entry, looked up): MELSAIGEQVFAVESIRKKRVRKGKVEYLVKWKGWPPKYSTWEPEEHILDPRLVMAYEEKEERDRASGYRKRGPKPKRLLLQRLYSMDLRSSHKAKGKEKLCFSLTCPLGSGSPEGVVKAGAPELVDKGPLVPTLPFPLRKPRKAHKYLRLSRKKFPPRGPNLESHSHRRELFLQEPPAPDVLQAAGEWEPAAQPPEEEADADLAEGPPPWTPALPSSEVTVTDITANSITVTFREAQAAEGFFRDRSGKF
# Numbers stand for hits; n = inactive.
SMILES,CBX7 AlphaScr
CCCCCn1c(=O)[nH]c2cc(C(=O)NCc3ccccn3)ccc2c1=O,0.11
C=CCc1ccccc1OCC(O)CN1CCN(c2ccc(C)cc2)CC1 (stereo not drawn),0.25
COCc1cc(C)nc(SCC(=O)Nc2cccc3ccccc23)c1C#N,n
Cc1ccc(NC2c3ccccc3C(=O)N2Cc2ccccc2)cc1 (stereo not drawn),n
COc1ccc(C(=O)c2cn(Cc3ccc(F)cc3)c3ccccc3c2=O)cc1,n
CCN1CCN(C(c2cccs2)C(C)NC(=O)CC(C)C)CC1 (stereo not drawn),n
CCOC(=O)c1[nH]c(C)c(C(=O)NCc2ccc3c(c2)OCO3)c1C,n
COc1cc(C)nc(N(CC(=O)O)S(=O)(=O)c2ccc(C)cc2)n1,n
Cc1ccc2cc(CCNC(=O)c3ccc(Cl)cc3)c(=O)[nH]c2c1C,n
CCOc1ccccc1CNC(=O)c1cc(=O)[nH]c2ccc(S(=O)(=O)N3CCOCC3)cc12,n
COc1ccc(Cc2noc(-c3cc(-c4ccc(F)cc4)nc4ccccc34)n2)cc1,n
Cc1ccc(-c2nc(NC(=O)c3c(-c4ccccc4Cl)noc3C)sc2C)cc1,n
CC(=O)Nc1nc(C)c(-c2csc(Nc3cccc(C)c3)n2)s1,n
Cc1ccsc1-c1nc(CSCC(=O)NCc2ccccc2Cl)c(C)o1,n
O=C1CC(NCCc2ccccn2)C(=O)N1c1ccc(Cl)cc1 (stereo not drawn),0.167
CCOCCCNC(=O)c1c[nH]c2ccc(S(=O)(=O)Nc3ccc(CC)cc3)cc2c1=O,n
CC1CCN(c2nc3ccc(C(=O)NC(C)c4ccc5c(c4)OCCO5)cc3s2)CC1 (stereo not drawn),n
COc1cccc(Nc2c3c(nc4ccccc24)CCC3)c1,n
COc1ccc(OCC(O)CN2CCCCCC2)cc1 (stereo not drawn),n
CCC(=C(c1ccc(OC)cc1)c1ccc(OC)cc1)c1cn(CC(O)CN2CCN(C)CC2)c2ccccc12 (stereo not drawn),0.35
OC(COc1ccc(Br)cc1)Cn1cnc2ccccc21 (stereo not drawn),n
O=C(O)c1ccc(-c2nc(-c3cccc(Cl)c3)c(-c3ccccc3)[nH]2)cc1,n
Brc1ccc2nc(-c3ccccn3)c(Nc3ccc4c(c3)OCO4)n2c1,n
Cc1nn(Cc2c(Cl)cccc2Cl)c(C)c1NC(=O)c1cc(-c2ccc3c(c2)OCO3)on1,n
O=C(CCCCN1CCCCC1)Nc1nc(-c2ccc(Br)cc2)cs1,n
SMILES,CBX7 AlphaScr
COc1cccc(-c2nc(-c3ccccc3)c(-c3cccs3)[nH]2)c1OC,0.428
CCN(CCCNC(=O)CCn1c(=O)[nH]c2ccccc2c1=O)c1cccc(C)c1,n
CC(=O)Nc1ccc(Nc2nc(-c3ccccc3)cs2)cc1,n
Cc1ccc(OCC(O)Cn2cnc3cc(C)c(C)cc32)cc1 (stereo not drawn),0.0722
c1ccc(Nc2nc(-c3cccs3)cs2)cc1,n
COc1ccc(-c2noc(-c3cc(-c4ccccc4)nc4ccccc34)n2)cc1,n
COCCCNC(=O)c1ccc2c(c1)N(C)C(=O)c1ccccc1S2,n
CCOc1ccc2nc(N3CCCC(C(=O)N4CCN(CC)CC4)C3)sc2c1 (stereo not drawn),0.434
CCCn1cnc2cc(NCc3ccc(C)cc3)ccc21,0.46
CCOC(=O)C(Cc1ccccc1)NC(=O)c1cccc2c1C(=O)N(Cc1cccnc1)C2 (stereo not drawn),n
Cc1cc2ncn(CC(O)COC3CCCCC3)c2cc1C (stereo not drawn),0.0441
O=C(c1cc(-c2ccncc2)nc2ccccc12)N1CCN(c2ccccn2)CC1,n
Cc1c(Cl)cccc1Nc1nc(-c2cccnc2)cs1,n
COc1ccccc1-c1nc(SCc2cccc(Br)c2)n[nH]1,n
Cc1ccc2[nH]c3c(c2c1)CCCC3NCCCO (stereo not drawn),n
CCCCn1c(C(C)NC(=O)c2ccc(Cl)cc2)nc2ccccc21 (stereo not drawn),n
COc1ccc(C(=O)c2cn(Cc3ccc(C)cc3)c3ccccc3c2=O)cc1,n
COCCNC(=O)c1cnc(N2CCN(c3ccccc3OC)CC2)c2ccccc12,n
COc1ccc(NC(=O)c2cc(-c3ccc(Cl)c(Cl)c3)on2)cc1OC,n
CCN(CCCNC(=O)c1cc(-c2ccncc2)nc2ccccc12)c1ccccc1,0.31
c1ccc2c(c1)CCN(c1ccc3nncn3n1)C2,n
CCOc1ccc(-c2cn(-c3ccc(OC)cc3)c(SCC(=O)Nc3ccc(Cl)cc3)n2)cc1,n
Cc1onc(-c2c(F)cccc2Cl)c1C(=O)Nc1ccccc1,n
CC(=O)Nc1ccc(Nc2nc(-c3c(C)nc4ncccn34)cs2)cc1,n
COc1cc(NC(=O)Cc2ccc(OC)c(OC)c2)c2ncccc2c1,n
SMILES,CBX7 AlphaScr
Cc1nc(SCC(=O)c2ccc3c(c2)OCCO3)c2cc(-c3ccccc3)sc2n1,n
Cc1ccc(F)cc1NC(=O)c1cn(-c2ccc(F)cc2F)c(=O)c2ccccc12,n
Cc1ccc(C(=O)Nc2ccc3c(c2)ncn3-c2ccccc2)cc1,n
O=C(O)C(NS(=O)(=O)c1cccc2cccnc12)c1ccccc1 (stereo not drawn),n
COC(=O)c1c[nH]n2c(NC3CCCCC3)c(-c3cccc(OC)c3)nc12,n
Oc1cc(Cc2ccccc2)ccc1CNc1ccc2oc(-c3ccccc3F)nc2c1,n
Fc1ccccc1Cn1c(-c2cncs2)nc2ccccc21,n
CCCn1cc(C2CC(=O)N(c3ccc(C)cc3)C2=O)c2ccccc21 (stereo not drawn),n
O=C(Cn1ncc2c1-c1ccccc1OC2)N1CCCc2ccccc21,n
Cc1noc(C)c1S(=O)(=O)N1CCCC(C(=O)NCCN2CCN(Cc3ccccc3)CC2)C1 (stereo not drawn),n
c1cncc(CNc2nnc(Cc3ccncc3)c3ccccc23)c1,n
Cc1ccc(NC(=O)N(C2CCCCC2)C2CCN(C(C)C)CC2)cc1C,n
CC(NC(=O)C1CCCN(C(=O)c2cc3sccc3n2C)C1)c1ccc2c(c1)OCCO2 (stereo not drawn),n
CCCN(CCC)S(=O)(=O)c1ccc(C(=O)Nc2nnc(C)o2)cc1,0.0834
CC(C)n1cnc2cc(NCc3ccc(Cl)cc3)ccc21,0.405
COc1ccc(-n2cnc3cc(Nc4nnc(C)c5ccccc45)ccc32)cc1,n
CCCCN(CC)S(=O)(=O)c1ccc(C(=O)Nc2c(C(=O)OCC)oc3ccccc23)cc1,n
CCCn1cnc2cc(NCc3cccc(OC)c3OC)ccc21,n
COc1ccc(-n2cnc3cc(NCc4cccc(OC)c4OC)ccc32)cc1,0.198
Cc1c(C(=O)NCc2ccccc2)oc2ccc(S(=O)(=O)N3CCC4(CC3)OCCO4)cc12,n
Ic1ccc(-c2csc(Nc3ccc4ccccc4c3)n2)cc1,n
CCCCN(CCCC)S(=O)(=O)c1ccc(C(=O)Nc2nnc(C)o2)cc1,0.0047
c1cncc(-c2nc3ccccc3[nH]2)c1,n
COc1ccc(-c2nn(C)c3sc(C(=O)Nc4ccccc4C)cc23)cc1OC,n
CC(C)NC(=O)c1ccccc1NC(=O)CN1C(=O)c2ccccc2S1(=O)=O,n
O=C(CCc1cn(Cc2ccccc2)c2ccccc12)NCCc1ccc(Cl)cc1,n
COc1ccc(-c2nnc(NC(=O)c3ccc(S(=O)(=O)N(C)C)cc3)o2)c(OC)c1,n
Cc1oc(-c2cccc(Cl)c2)nc1CN1CCCC(C(=O)NCCN(C)C)C1 (stereo not drawn),n

# Compound activity as filed in PubChem.
